According to PubChem BioAssay (Tox21):
Inconclusive results are not listed. Calls of active or inactive are those of the source. Unless noted, calls come from the whole dose curve; as a rule, active = well fitted curve in the direction sought with a large enough effect in the repeat runs; inconclusive = weak or mixed curves; inactive = no such curve, though single readings can be large; an effect the other way counts as inactive or inconclusive.

What was measured:
[1] = qHTS assay to identify small molecule antagonists of the vitamin D receptor (VDR) signaling pathway - cell viability counter screen (AID 743225); note: nearly all actives have a fitted effect of over 50% in size
How it was run: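 Cytotoxicity toward the VDR-bla HEK 293T line was scored by ATP-based CellTiter-Glo luminescence, read in the wells already used for the beta-lactamase readout after 16 h compound treatment under 3 nM 1-alpha,25-dihydroxyvitamin D3 stimulation.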

[2] = qHTS assay to identify small molecule agonists of the NFkB signaling pathway (AID 1159509; active = well fitted curve in the direction sought with a large enough effect in the signal ratio in the repeat runs, not every such curve was filed as active; the % refers to the signal ratio; note: series mostly up to about 61 µM)
How it was run: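 Readout: FRET fluorescence, 405 nm excitation, 460/530 nm emission; beta-lactamase expression disrupts FRET. Cells: ME-180 stably carrying NF-kB-driven bla reporter. Compound exposure 5 hr, 37 C, 5% CO2.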

[3] = qHTS assay to identify small molecule agonists of the NFkB signaling pathway - cell viability counter screen (AID 1159515; calls by dose curve; note: series mostly up to about 61 µM; nearly all actives have a fitted effect of over 55% in size)
How it was run: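 Plate 2,000 NFkB-bla ME-180 cells/well; incubate overnight. Add compounds, 5 hr at 37 C. Add FRET substrate, 1.5 hr RT. Add CellTiter-Glo, 30 min RT; read luminescence.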

[4] = qHTS assay to identify small molecule agonists of the endoplasmic reticulum stress response signaling pathway (AID 1159516; active = well fitted activation curve with a large enough effect in the signal ratio in the repeat runs, not every such curve was filed as active; the % refers to the signal ratio)
How it was run: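 Beta-lactamase expression from the ER stress response element in HeLa reporter cells is quantified with the LiveBLAzer B/G FRET substrate, read at 405 nm excitation after 2 hr at room temperature, following 5 hr compound treatment at 37 C.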

[5] = qHTS assay to identify small molecule agonists of the endoplasmic reticulum stress response signaling pathway - cell viability counter screen (AID 1159517; calls by dose curve; note: series mostly up to about 61 µM; nearly all actives have a fitted effect of over 50% in size)
How it was run: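 Cytotoxicity of test compounds toward ESRE-bla HeLa cells was assessed after 5 hr exposure. The luminescent CellTiter-Glo signal was measured 30 min after reagent addition.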

[6] = qHTS assay to identify small molecule antagonists of the retinoid-related orphan receptor gamma (ROR-gamma) signaling pathway - cell viability counter screen (AID 1159520); note: nearly all actives have a fitted effect of over 50% in size
How it was run: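 Tet-on ROR gamma CHO cells (1,000/well) were plated 4 hr, given compounds in DMSO for 2 hr at 37 C, then induced with 1 uM final doxycycline for 16 hr. Viability was read as ATP by CellTiter-Glo luminescence after 30 min.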

[7] = qHTS assay to identify small molecule agonists of the AP-1 signaling pathway (AID 1159526; calls by dose curve)
[8] = biological target: Retinoic acid receptor RXR-alpha (Homo sapiens) (UniProt P19793); experiment: qHTS assay to identify small molecule agonists of the RXR signaling pathway (AID 1159527; calls by dose curve; note: nearly all actives have a fitted effect of over 35% in size)
How it was run: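 Reporter activation is measured as beta-lactamase activity via FRET substrate cleavage (emission 460/530 nm) in HEK 293T cells expressing an RXR-alpha-driven bla construct, following 16 hr compound exposure at 37 C.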

[9] = qHTS assay to identify small molecule agonists of the RXR signaling pathway - cell viability counter screen (AID 1159529); note: series mostly up to about 77 µM; nearly all actives have a fitted effect of over 50% in size
How it was run: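 Tox21 10K compounds were tested for cytotoxicity against GeneBLAzer RXR-alpha HEK 293T cells grown in 2% charcoal-stripped FBS. Exposure lasted 16 hr at 37 C, 5% CO2; viability read by CellTiter-Glo luminescence.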

[10] = qHTS assay to identify small molecule antagonists of the retinoid acid receptor (RAR) signaling pathway - cell viability counter screen (AID 1159551); note: nearly all actives have a fitted effect of over 35% in size
How it was run: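 Viability of C3RL4 cells is quantified from ATP by luminescence after 6 h treatment at 37 C with compounds and 1 uM retinol.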

[11] = qHTS assay to identify small molecule antagonists of the retinoic acid receptor (RAR) signaling pathway (AID 1159552; note: nearly all actives have a fitted effect of over 50% in size)
How it was run: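 Overnight-plated C3RL4 reporter cells get compound, then retinol to 1 uM final; plates sit 6 hr at 37 C, 5% CO2. A luciferase reagent is added and light output recorded after 30 min at room temperature.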

[12] = qHTS assay to identify small molecule antagonists of the estrogen related receptor (ERR) signaling pathway from Tox21 library - cell viability counter screen (AID 1224834); note: nearly all actives have a fitted effect of over 30% in size
How it was run: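 In this quantitative HTS format, ERR cells receive compounds in DMSO and are incubated for 17.5 h at 37 C. Live-cell protease activity is then detected with CellTiter-Fluor.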

[13] = qHTS assay to identify small molecule agonists of the AP-1 signaling pathway - cell viability counter screen (AID 1159525; calls by dose curve; note: nearly all actives have a fitted effect of over 55% in size)
How it was run: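 Each titration point was normalised to DMSO and tetra n-octyl ammonium bromide controls. The read was Cell Titer Glo luminescence after 30 min at RT, following 5 h compound exposure of ME-180 AP-1-bla cells at 37 °C.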

[14] = qHTS assay to identify small molecule agonists of the retinoic acid receptor (RAR) signaling pathway (AID 1159553)
How it was run: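 Compounds dissolved in DMSO were pinned onto C3RL4 cells seeded the previous day, and plates were held 6 hr at 37 C. RARE-driven luciferase output was then read by luminescence.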

Measured: Potency

Retinoic acid receptor RXR-alpha (Homo sapiens), sequence (P19793 whole entry, looked up): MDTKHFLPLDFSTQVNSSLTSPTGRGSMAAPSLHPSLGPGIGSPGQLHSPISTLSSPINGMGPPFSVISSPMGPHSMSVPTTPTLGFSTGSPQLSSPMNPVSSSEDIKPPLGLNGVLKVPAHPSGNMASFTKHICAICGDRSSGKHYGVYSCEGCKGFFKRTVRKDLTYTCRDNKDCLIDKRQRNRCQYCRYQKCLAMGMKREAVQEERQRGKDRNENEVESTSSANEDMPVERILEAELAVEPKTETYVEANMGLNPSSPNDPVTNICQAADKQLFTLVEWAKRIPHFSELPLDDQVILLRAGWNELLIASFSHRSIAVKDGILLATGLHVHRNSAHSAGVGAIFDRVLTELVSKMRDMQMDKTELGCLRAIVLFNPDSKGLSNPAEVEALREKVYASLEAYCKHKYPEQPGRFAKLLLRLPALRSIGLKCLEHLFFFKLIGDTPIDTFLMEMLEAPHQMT

CC(C)(CO)[C@@H](O)C(=O)NCCC(=O)O
inactive: [1] | [2] | [3] | [4] | [5] | [6] | [7] | [8] | [9] | [10] | [11] | [12]

COc1cc(C)ccc1C(C)C
inactive: [1] | [2] | [3] | [4] | [5] | [6] | [13] | [7] | [8] | [10] | [11] | [12]

CCCCC(CC)COC(=O)COc1cc(Cl)c(Cl)cc1Cl (centres undefined)
inactive: [1] | [2] | [3] | [4] | [5] | [6] | [7] | [8] | [9] | [10] | [11] | [14] | [12]

CCCC(CCC)(C(=O)OCC)C(=O)OCC
inactive: [1] | [2] | [3] | [4] | [5] | [6] | [13] | [7] | [8] | [10] | [11] | [14] | [12]

O=C1CCC(C2CCCCC2)CC1
inactive: [1] | [2] | [3] | [4] | [5] | [6] | [13] | [7] | [8] | [10] | [11] | [14] | [12]

CCCNC(C)(C)COC(=O)c1ccccc1
inactive: [1] | [2] | [3] | [4] | [5] | [6] | [7] | [8] | [9] | [10] | [11]

Oc1ccccc1F
inactive: [2] | [3] | [4] | [5] | [6] | [13] | [7] | [8] | [10] | [11] | [14] | [12]

CCCCCCC
inactive: [1] | [2] | [3] | [4] | [5] | [6] | [13] | [7] | [8] | [9] | [10] | [11] | [12]

CCOC(=O)c1cc(=O)c2c(OCC(COc3cccc4oc(C(=O)OCC)cc(=O)c34)OC(=O)[C@@H](N)CCCCN)cccc2o1
inactive: [1] | [2] | [3] | [4] | [5] | [6] | [13] | [7] | [8] | [10] | [11] | [14] | [12]

CCOc1ccc(NC(N)=O)cc1
inactive: [1] | [2] | [3] | [4] | [5] | [6] | [7] | [8] | [9] | [10] | [11] | [14]
